From PubChem BioAssay
AMA1-RON2 inh: qHTS for Inhibitors of AMA1-RON; Towards Development of Antimalarial Drug Lead: Primary Screen. Plasmodium falciparum AMA1 (3D7) - RON2 peptide interaction. AlphaScreen AMA1-biotinylated RON2 peptide binding. Potency, µM (series often up to 58.2 µM), for inactives: top-dose activity change, negative = inhibition, actives largely listed as inhibitors. 0.2% of 360,000 active. AID 720542, 2013;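 also: 0% = vehicle wells and -100% = peptide control; nearly all actives have a fitted effect of over 45% in size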
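AMA1 (3D7) with his tag at 25 nM final met compounds first, then biotinylated RON2 peptide at 25 nM; detection used donor plus acceptor beads, 10 µg/mL apiece, read by AlphaScreen after 30 min at room temperature.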
VACV Venus inh: qHTS for Stage-Specific Inhibitors of Vaccinia Orthopoxvirus: Venus Reporter Primary qHTS; Vaccinia virus Venus reporter expression, fluorescence; Potency, µM (top dose mostly 36.5 µM), without a hit: top-dose activity change, negative = inhibition, hits mostly inhibitors; 0.46% of 330,000 active; AID 720580, 2013; calls by dose curve; tested in A549 cells; also: nearly all actives have a fitted effect of over 30% in size
Vaccinia mCherry: qHTS for Stage-Specific Inhibitors of Vaccinia Orthopoxvirus: mCherry Reporter Primary qHTS; Vaccinia virus mCherry reporter infection, fluorescence; Potency, µM (series often up to 36.5 µM), without a hit: top-dose activity change, negative = inhibition, most hits filed as inhibitors; 0.63% of 310,000 active; AID 720579, 2013; calls by dose curve; tested in A549 cells; also: nearly all actives have a fitted effect of over 35% in size
Pf growth 48h: Primary qHTS for delayed death inhibitors of the malarial parasite plastid, 48 hour incubation; P. falciparum luciferase growth in erythrocytes, 48 h; Potency, µM (top dose mostly 28.7 µM), for the others: at the top dose activity change, negative = inhibition, hits mostly inhibitors; 5.9% of 310,000 active; AID 504832, 2011
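Firefly luciferase activity from engineered P. falciparum reports growth; inhibitors lower the luminescent signal. Cultures contained 2% hematocrit erythrocytes at 0.1% final parasitemia.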
Pf growth 96h: Primary qHTS for delayed death inhibitors of the malarial parasite plastid, 96 hour incubation. P. falciparum luciferase reporter growth, 96 h. 6.9% of 320,000 active. Potency, µM (doses to about 28.7 µM), for inactives: at the top dose activity change, negative = inhibition, usual class: inhibitors
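Parasite growth measured via integrated firefly luciferase reporter in P. falciparum. Infected erythrocytes at 2% hematocrit, 0.05% parasitemia final were treated 96 hours at 37 C under 5% CO2, and luminescence was read.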
Numbers without * were called inactive; i = inactive; ? = inconclusive; . = no result given; ! = not active in a repeat; [ ] = another dose, or the depositor's remark. Sampled rows, rich in hits. Any-hit rate of the full collection: about 8.7%. Unless noted, calls follow the shape of the dose curve; as a rule, active = well fitted curve in the direction sought with a large enough effect; inconclusive = small, poorly fitted or top-dose-only effect, or another doubt; inactive = no such curve, though single readings can be large; an effect the other way counts as inactive or inconclusive. Unless noted, % is scaled to controls: 0 for no effect and ±100 for the full control effect; potency is read from the fitted curve at half-maximal effect.

SMILES	AMA1-RON2 inh	VACV Venus inh	Vaccinia mCherry	Pf growth 48h	Pf growth 96h
COc1ccc(C(=O)/C=C/Nc2ccc(S(=O)(=O)Nc3cc(OC)nc(OC)n3)cc2)c(OC)c1	-16%	-7%	-12%	1.7µM*	36%
CN(CCCC[C@H](CNCc1ccc(-c2ccccc2)cc1)N1C[C@H](c2ccccc2)N(CCc2ccc(Cl)c(Cl)c2)C(=O)C1=O)Cc1ccc(-c2ccccc2)cc1	.	.	.	?	3.7µM*
COC(=O)c1c(C)[nH]c(C(=O)C(C)OC(=O)c2c(C)noc2C)c1C (stereo not drawn)	-4%	.	.	?	4.1µM*
CCOc1cc(/C=N/Nc2nc(-c3cccc(S(=O)(=O)N4CCCC4)c3)cs2)ccc1O	3%	?	?	9.3µM*	10µM*
COCCOC(=O)c1sc2nc[nH]c(=O)c2c1C	-7%	-4%	-11%	13%	12%
CCOC(=O)N1CCN(S(=O)(=O)c2cc(Br)cc3c2N(C(=O)CC)CC3)CC1	-10%	-15%	-5%	11%	.
O=C(Nc1ccc(Cl)cc1)Nc1ccccc1CC[N+](=O)[O-]	19%	-7%	-13%	12µM*	?
Cc1ccc(Oc2nc3ccccn3c(=O)c2/C=C(\C#N)c2nc3ccccc3s2)c(C)c1	.	-25%	-45%	.	.
CSc1nc(NCC(C)O)c2c3c(sc2n1)CN(C)CC3 (stereo not drawn)	0%	-15%	-13%	?	6.6µM*
CC(C)CCC(CCNCc1ccccn1)c1ccc(Cl)cc1 (stereo not drawn)	52%	-12%	?	3.3µM*	3.3µM*
CCOc1ccc2ncc(S(=O)(=O)c3ccccc3)c(N3CCC4(CC3)OCCO4)c2c1	.	.	.	13µM*	10µM*
CCN(CC)S(=O)(=O)c1ccc2c(c1)N(CC(=O)N1CCN(c3cccc(C)c3C)CC1)C(=O)CO2	.	-10%	-19%	.	.
COc1ccc(NC(=O)CN(C)S(=O)(=O)c2ccc3c(c2)CC(C)N3C(C)=O)c(OC)c1 (stereo not drawn)	1%	-1%	-22%	?	7.4µM*
COc1ccccc1NC(=O)Cc1noc(CN(C)Cc2cccs2)n1	9%	-4%	-11%	-22%	5.9µM*
O=C(c1cc2ccccc2cc1O)N1CCN(c2ccc([N+](=O)[O-])cc2)CC1	-17%	-30%	?	6.6µM*	?
O=C(NCCc1ccccc1)C1CCCN(S(=O)(=O)c2cccnc2)C1 (stereo not drawn)	21%	-11%	i	-4%	11%
O=C(NCCOC(=O)c1ccc([N+](=O)[O-])cc1)c1cccnc1	15%	-4%	i	3%	46%
O=C(/C=C/c1ccc(F)cc1)Nc1cc(S(=O)(=O)N2CCOCC2)ccc1N1CCOCC1	6%	-6%	i	.	.
Cc1ccccc1CN1C(=O)c2ccccc2S(=O)c2ccc(C(=O)NCc3ccc4c(c3)OCO4)cc21 (stereo not drawn)	.	1%	3%	.	.
Cc1cccc(CNc2nc(-c3cccnc3)nc3ccccc23)c1	.	-17%	-25%	.	.
Cc1cccc(N2CCc3c2nc2ccc(Br)cc2c3N)c1	-4%	?	11µM*	?	-15%
COC(=O)[C@@]1(Cc2ccc(OC)cc2)[C@H]2c3cc(C(=O)N4CCCC4)n(Cc4ccc(C)o4)c3C[C@H]2CN1C(=O)c1ccccc1	.	.	.	?	2.1µM*
Cc1cc(/C=N/n2cnnc2)c(C)n1-c1ccc2c(c1)OCO2	-11%	.	.	11%	10µM*
O=C(Nc1ccc(Oc2ccc(C(F)(F)F)cn2)c(Cl)c1)C1CC1	6%	-13%	-15%	?	12µM*
O=S(=O)(NCCCc1ccccc1)c1ccc(Cl)cc1	62%	0%	-8%	6%	9.3µM*
SMILES	AMA1-RON2 inh	VACV Venus inh	Vaccinia mCherry	Pf growth 48h	Pf growth 96h
CN(C)c1ccc(/C=C/c2ccc3ncccc3c2)cc1	.	-5%	27%	.	.
CCOC(=O)c1ccccc1NC(=O)c1c(-c2ccccc2)noc1C	.	-23%	-14%	.	.
Cc1ccc2c(c1)NC(=O)C(CC(=O)Nc1cc(Cl)ccc1C)O2 (stereo not drawn)	.	-16%	-15%	.	.
Cc1ccccc1OCc1nc2ccccc2c(=O)n1/N=C/c1cn[nH]c1-c1ccc(Br)cc1	-7%	-9%	-8%	?	5.2µM*
CCOc1ccc(S(=O)(=O)Nc2ccc3c(c2)c(C(C)=O)c(C)n3S(=O)(=O)c2ccc(OCC)cc2)cc1	.	-21%	-23%	.	.
O=C(Nc1ccc(Cl)c(C(F)(F)F)c1)C(Cc1ccccc1)NS(=O)(=O)c1ccc(Br)s1 (stereo not drawn)	.	4%	-4%	.	.
CCOCCc1nn2c(=O)cc(COC(=O)COc3ccccc3Cl)nc2s1	.	-6%	-6%	.	.
CCCCCC(=O)N/N=C/c1ccc([N+](=O)[O-])o1	20%	.	.	.	.
COc1cc(C(=O)Nc2nonc2-c2ccc(Cl)cc2)cc(OC)c1OC	.	?	-9%	.	.
CN1c2ccccc2-c2nc3ccccc3n2C1c1cccs1 (stereo not drawn)	30%	-14%	-23%	8.3µM*	1.7µM*
SCc1nc2ccccc2[nH]1	.	-11%	-22%	.	.
CSc1nc2ccc(Nc3nc(N4CCOCC4)nc(N4CCOCC4)n3)cc2s1	-4%	.	.	9.3µM*	.
CCCCCC[n+]1c(-c2ccccc2)csc1Nc1ccccc1	-5%	-4%	i	3.3µM*	?
CCCCN(C)CCCNC(=O)c1cn(C)c2ccc(S(=O)(=O)N(C)C3CCCCC3)cc2c1=O	19%	.	.	?	5%
Cc1ccccc1C(=O)Nc1nc2c(s1)CC(C(C)(C)C)CC2 (stereo not drawn)	.	0%	-16%	.	.
CC(=O)Nc1nnc(SCC(=O)N2C(C)CCCC2C)s1 (stereo not drawn)	-1%	-5%	-12%	3%	12µM*
Cn1cc(C(=O)NCCc2ccccc2)c(=O)c2cc(S(=O)(=O)N3CCCCCC3)ccc21	.	-26%	-5%	.	.
COc1cccc(Cn2c(CNC(=O)c3cc([N+](=O)[O-])ccc3Cl)nc3cccnc32)c1	.	-10%	-17%	.	.
CC1Cc2cc(S(=O)(=O)N3CCN(C)CC3)ccc2N1C(=O)C1CC1 (stereo not drawn)	0%	-18%	-11%	?	5.9µM*
CCOC(=O)c1[nH]c(C)c(C(=O)NCC2CCCO2)c1C (stereo not drawn)	-4%	-2%	.	19%	1%
COc1ccc(-c2c(-c3ccccc3OC)sc3ccccc23)cc1OC	-18%	-8%	-1%	?	9.3µM*
CCOC(=O)c1cc(-c2ccc(C)cc2)n(CCC(=O)Nc2cc(Cl)ccc2C)c1C	.	-13%	-13%	.	.
